Mito fusion act – qHTS Assay for Small Molecule Inhibitors of Mitochondrial Division or Activators of Mitochondrial Fusion; S. cerevisiae fusion-defective mutant growth rescue, CellTiterGlo 48 h; Potency, µM (highest dose often 46.1 µM), usual class: activators; 0.23% of 320,000 active; AID 485298, 2010; further: nearly all actives have a fitted effect of over 45% in size
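Luminescent cell viability in 1536-well qHTS format served as the measure of rescued growth in ts fusion-mutant S. cerevisiae cultured on non-fermentable YPEG for 48 hours at 37C.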
GLP1R inv ag – qHTS of GLP-1 Receptor Inverse Agonists (Inhibition Mode) | HEK293 GLP-1R CRE-luciferase, luminescence, 24 h; GLP-1R form is constitutively active | Glucagon-like peptide 1 receptor (Homo sapiens), P43220 | Potency, µM (top dose mostly 38.3 µM), actives largely listed as inhibitors | 1.6% of 410,000 active; further: nearly all actives have a fitted effect of over 55% in size
Target sequence (P43220 whole entry, looked up): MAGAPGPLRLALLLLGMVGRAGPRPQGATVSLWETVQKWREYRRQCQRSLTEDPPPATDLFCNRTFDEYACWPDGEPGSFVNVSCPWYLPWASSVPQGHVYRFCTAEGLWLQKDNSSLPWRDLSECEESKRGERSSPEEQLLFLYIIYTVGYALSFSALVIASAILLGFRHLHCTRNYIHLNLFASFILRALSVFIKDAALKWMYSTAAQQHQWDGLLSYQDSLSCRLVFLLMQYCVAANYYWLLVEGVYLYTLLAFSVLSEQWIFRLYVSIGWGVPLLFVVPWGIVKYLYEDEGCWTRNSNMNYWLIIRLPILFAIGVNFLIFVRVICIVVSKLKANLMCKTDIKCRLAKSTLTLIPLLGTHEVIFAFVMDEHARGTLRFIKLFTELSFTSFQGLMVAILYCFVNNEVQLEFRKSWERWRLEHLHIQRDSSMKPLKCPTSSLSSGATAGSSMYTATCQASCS
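HEK293 cells stably co-expressing constitutively active GLP-1R and a cAMP-responsive luciferase reporter were seeded in DMEM with 10% Nu serum, given compounds after 12 h, and incubated 24 h at 37 deg C. Luminescence was then read.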
HEK293 tox – qHTS of GLP-1 Receptor Inverse Agonists: Cytotox Screen; HEK293 cAMP-luciferase reporter cells, luminescence, 24 h; Potency, µM (doses to about 38.3 µM), usual class: inhibitors; 0.13% of 410,000 active; AID 624418, 2012;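 further: loss of luciferase light is scored as toxicity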
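Seeding density was 200 cells/uL; after overnight-length (12 h) culture, 23 nL compounds went on for 24 h at 37 °C. Readout used a luciferase detection reagent, luminescence taken after 12 min at room temperature.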
GLP-1R agonist – qHTS of GLP-1 Receptor Agonists; Glucagon-like peptide 1 receptor (Homo sapiens), P43220; HEK293 GLP-1R CRE-luciferase, luminescence, 4-6 h; cells express a hypersensitive GLP-1R form; Potency, µM (top dose mostly 45.6 µM), most hits filed as activators; 0.007% of 380,000 active
BRCA1 expr up – qHTS Assay to Identify Small Molecule Activators of BRCA1 Expression | MCF7-BRCA1-FFLuc reporter, luminescence, 48 h; response scale: scaled: vehicle 0%, 10 µM genistein 100% | Potency, µM (highest dose often 46.1 µM), usual class: activators | 1.1% of 380,000 active | AID 624202, 2012; further: nearly all actives have a fitted effect of over 80% in size
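Activators of BRCA1 expression were detected as increased firefly luciferase luminescence in engineered MCF7 cells after 48 h compound incubation. Signals were scaled to genistein 10 microM as full activation.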
Hits are given with their value; n = inactive; u = inconclusive; x = no result given; ! = not active in a repeat; [ ] = dose if it differs, or a comment. Most compounds without a hit are left out; they make up all but 2.8% or so of the library. The call rests on the fitted dose curve; in most records, active means well fitted curve in the direction sought with a large enough effect; inconclusive means small, poorly fitted or top-dose-only effect, or another doubt; inactive means no such curve, though single readings can be large; an effect the other way counts as inactive or inconclusive.

SMILES	Mito fusion act	GLP1R inv ag	HEK293 tox	GLP-1R agonist	BRCA1 expr up
CCN(CC)CCCN(C(=O)c1ccc(OC)cc1)c1nc(-c2ccc(OC)cc2)cs1	n	u	n	n	n
Cc1ccc(-c2ocnc2C(=O)Nc2nc(C)cs2)cc1	n	n	n	n	n
c1ccc(Nc2nc(N3CCCCC3)nc(N3CCCCC3)n2)cc1	n	10µM	n	n	n
COc1ccc(C(C[N+](=O)[O-])c2c(-c3ccccc3)cc3ccccn23)c(OC)c1 (centres undefined)	n	u	n	n	n
CC(C)(C)C(=O)Nc1cccc(-c2nnc(-c3cccc(NC(=O)C(C)(C)C)c3)o2)c1	n	u	n	n	n
CCn1cc(C(=O)NCCCN2CC(C)CC(C)C2)c(=O)c2cc(S(=O)(=O)N(C)C3CCCCC3)ccc21 (centres undefined)	n	n	n	n	n
CC(C)=CCOc1ccc([C@@H]2COc3c(ccc4c3C=CC(C)(C)O4)C2)c(O)c1	x	10µM	u	n	n
COc1cc(/C=N/NC(N)=S)ccc1OCc1ccc(C)cc1	n	u	13µM	n	n
COc1cc(OC)cc(C(=O)NC(C(=O)Nc2ccc3c(c2)OCCO3)C(C)C)c1 (centres undefined)	n	n	n	n	n
COc1ccc(OC)c(NC(=O)CSCc2cnn(-c3ccccc3)c2-n2cccc2)c1	n	11µM	n	n	n
O=C(NCc1ccc(Cl)cc1)c1ccccc1Oc1ccccc1	n	2.82µM	n	n	n
CCOC(=O)Cc1csc(SCC(=O)Nc2cc(Cl)ccc2Oc2ccccc2)n1	n	10µM	n	n	n
C=C1NN(C)C(=O)N1c1ccc(OC)cc1	x	x	x	x	n
CCN1CCN(C(=O)c2cc3ccc(OC)cc3[nH]2)CC1	n	n	n	n	11µM
Cn1c(=O)c2c(nc(NCC3CCCO3)n2C)n(C)c1=O (centres undefined)	n	n	n	n	n
Cc1nn(-c2ccccc2)c(C)c1/C=N/NC(=O)CSc1nnc(SCc2ccccc2Cl)s1	n	u	n	n	12.6µM
C/C=C/c1ccc(OCCCCN2CCN(CC)CC2)c(OC)c1	n	u	n	n	n
O=C(c1cccc(S(=O)(=O)N2CCN(c3ccccc3)CC2)c1)N1CCN(c2ccccc2O)CC1	n	u	n	n	n
O=C(O)c1cccc2c1C(=O)c1ccc(-c3ccc(F)cc3OCc3ccccc3)cc1S2(=O)=O	n	n	n	n	n
c1ccc(Oc2nc(Oc3ccccc3)nc(N3CCOCC3)n2)cc1	n	7.9µM	n	n	n
c1ccc(CN2CCC3(CCCc4ccccc43)CC2)cc1	23.1µM!	u	u	n	n
O=C(Nc1ccc2c(c1)OCCO2)c1ccccc1F	n	u	n	n	n
COc1ccccc1C1CN=NC12CCCc1ccccc1C2=O (centres undefined)	n	7.08µM	n	n	n
COc1ccc(Cl)cc1NC(=O)CN(C)C(=O)c1ccc2c(c1)CC(c1ccccc1)OC2=O (centres undefined)	n	u	n	n	n
CCOC(=O)c1ccc(Nc2ncnc3nc[nH]c23)cc1	n	n	n	n	6.3µM
SMILES	Mito fusion act	GLP1R inv ag	HEK293 tox	GLP-1R agonist	BRCA1 expr up
COc1ccccc1NC(=S)N/N=C/c1cccc(C)c1	n	u	u	n	n
COc1ccccc1C(=O)OCC(=O)NC12CC3CC(CC(C3)C1)C2	n	10µM	n	n	n
Cc1cc(=O)[nH]c(NN=C(CC(C)C)CC(C)C)n1	n	n	n	n	n
O=C(CSc1nnc2sc3ccccc3n12)c1ccco1	n	n	n	n	12.6µM
Cc1cccc(NC(=O)COc2nsnc2N2CCOCC2)c1	n	u	n	n	n
O=C(NC(=S)N1CCc2ccccc21)c1ccccc1	n	u	4µM	n	n
COc1ccc(S(=O)(=O)NCCSCc2cccc(C)c2)cc1Br	n	11µM	n	n	n
COc1ccc(NC(=O)c2cccc(F)c2)cc1Cl	n	u	n	n	u
Cc1ccc(S(=O)(=O)N2CCN(C(=O)C3COc4ccccc4O3)CC2)cc1C (centres undefined)	n	u	n	n	n
Cc1cc(N2C(=O)C3CCC(c4ccccc4)CC3C2=O)no1 (centres undefined)	n	n	n	n	n
COc1ccccc1C(=O)Nc1ccc(N2CCN(Cc3ccccc3)CC2)cc1	n	11µM	n	n	n
COCCCn1c(=O)c2sccc2n2c(CCCC(=O)Nc3cccc(OC)c3)nnc12	x	n	n	x	x
C=CCC[C@@H](Cc1ccc(F)cc1)C(=O)OC[C@H](Cc1c[nH]c2ccccc12)NC(=O)[C@@H](CC=C)CC(=O)N[C@@H](CO)Cc1ccccc1	x	u	n	n	n
Cc1ccc(NC(=O)c2cccs2)cc1	n	n	n	n	2.24µM
O=C(NCC(=O)N1CCC2(CC1)NCCc1[nH]cnc12)c1ccc(F)cc1	n	n	n	n	n
NC(N)=NN=C(c1ccc(F)cc1)c1ccc(C(F)(F)F)cc1	x	1.12µM	u	n	n
Cc1cc(C)nc(NS(=O)(=O)c2ccc(NC(=O)C(C)Oc3ccccc3F)cc2)n1 (centres undefined)	n	n	n	n	n
O=C(CSc1ncccn1)Nc1ccc2c(c1)OCO2	x	n	n	n	n
Cc1nc(C(C)NC(=O)CCc2nnc(Cc3c[nH]c4ccccc34)o2)cs1 (centres undefined)	n	n	n	n	n
Cc1ccc(C(C)C)c(OCCOCCN2CCNCC2)c1	x	n	n	n	n
CN(CCOc1cccc(C(F)(F)F)c1)Cc1ccccc1	n	10µM	u	n	n
O=C1c2ccccc2NC(c2ccccn2)N1c1ccc(Cl)cc1 (centres undefined)	n	n	n	n	11µM
COc1ccc(N(CC(=O)NC2CCCCCC2)S(=O)(=O)c2c(C)nn(C)c2C)cc1	n	n	n	n	n
CCCc1cc2c(=O)c(-c3ccccn3)c(C)oc2cc1O	n	n	u	n	n
c1cncc(-c2noc(C34CC5CC(CC(C5)C3)C4)n2)c1	n	u	n	n	12.6µM
COC(=O)CC1(C(=O)OC)Oc2ccc(Br)cc2C(=O)N1c1ccc(Br)cc1Cl (centres undefined)	n	10µM	n	n	n
CCn1c(C)cc(/C=C2/NC(=O)N(c3ccccc3)C2=O)c1C	n	n	n	n	n
COc1ccc(CCC(C)N2CCC(CO)(Cc3ccccc3)CC2)cc1 (centres undefined)	n	7.9µM	n	n	n
CCc1ccc2[nH]c(=O)c(C3C(C#N)=C(N)Oc4c3ccc3cccnc43)cc2c1 (centres undefined)	n	n	u	n	n

From PubChem BioAssay
